From PubChem
HCMV antiviral: blocks human cytomegalovirus replication | HFF cells, HCMV-luciferase reporter, 72 h; active compounds read low | activity change, negative = inhibition, % at 57.5 µM | hit rate 4.5% among 410,000 | AID 1259415; in the data active = activity change below about -60%; inconclusive = no clear call, values can overlap the other calls; inactive = above about -39%
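Two compound doses tested in HFFs infected with HCMV-luciferase, MOI 1 PFU/cell, 72 h at 37C. Lysate luminescence read with OneGlo; data normalized against buffer-only and 10uM Salinomycin inhibitor controls.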
Sm TGR block: inhibitors of Schistosoma mansoni thioredoxin glutathione reductase | Potency, µM (top dose mostly 114 µM), for inactives: at the highest dose activity change, negative = inhibition, actives largely listed as inhibitors | AID 485364 | hit rate 3% among 360,000 | purified TGR, DTNB reduction, TNB absorbance 405 nm | Q962Y6; also: potency is read from the fitted curve at half-maximal effect; nearly all actives have a fitted effect of over 60% in size
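Kinetic colorimetric format: TGR-catalysed, NADPH-driven DTNB reduction monitored via TNB absorbance. Enzyme dispensed at 20 nM; compound exposure 15 min at room temperature before reaction start.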
TbPYK inhibitor: blocks Trypanosoma brucei pyruvate kinase. Q57TT1. TbPYK enzyme, Kinase-Glo Plus ATP luminescence, 45 min. Potency, µM (doses to about 76.8 µM), for the others: at the highest dose activity, negative = inhibition, most hits filed as inhibitors. hit rate 0.12% among 410,000; also: potency is read from the fitted curve at half-maximal effect; nearly all actives have a fitted effect of over 50% in size
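Luminescent Kinase-Glo Plus end-point after 45 min room-temperature reaction of T. brucei pyruvate kinase started with 130 uM ADP (final). Buffer TEA 50 mM pH 7.2 with KCl, MgCl2, BSA, Tween-20; titration-based qHTS with fitted concentration-effect curves.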
RE007 growth inh: less growth of the S. pombe RE007 Vpr strain | S. pombe RE007 Vpr strain, BacTiter-Glo ATP luminescence, 24 h | Potency, µM (doses to about 92.2 µM), without a hit: at the highest dose activity change, negative = less growth, most hits filed as inhibitors | hit rate 0.21% among 360,000 | AID 651644; active = well fitted falling curve with a large enough effect; inconclusive = small, poorly fitted or top-dose-only effect; inactive = no such curve, though single readings can be large or run the other way; also: potency is read from the fitted curve at half-maximal effect; nearly all actives have a fitted effect of over 50% in size
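Fission yeast strain RE007, carrying one chromosomally integrated HIV-1 vpr copy, was seeded at OD 0.01 in PMG+AL medium with 23 nL pinned compound. After 24 h at 30 °C and 99% humidity, viability was read by BacTiter-Glo luminescence.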
FMDV inh: foot and mouth disease virus antiviral activity; FMDV antiviral cell-based qHTS; Potency, µM (doses to about 57.9 µM), for inactives: top-dose activity change, negative = inhibition, hits mostly inhibitors; hit rate 1.2% among 410,000; calls by dose curve; tested in HEK293T cells; also: read-out not given here; potency is read from the fitted curve at half-maximal effect; nearly all actives have a fitted effect of over 45% in size
Giardia FBPA inh: blocks Giardia fructose-bisphosphate aldolase activity. Potency, µM (series often up to 59.6 µM), inactives show at the highest dose activity, negative = inhibition, most hits filed as inhibitors. hit rate 0.71% among 290,000. purified Giardia FBPA. AID 2451. A8B2U2; also: potency is read from the fitted curve at half-maximal effect; nearly all actives have a fitted effect of over 55% in size
Target sequence (A8B2U2 whole entry, looked up): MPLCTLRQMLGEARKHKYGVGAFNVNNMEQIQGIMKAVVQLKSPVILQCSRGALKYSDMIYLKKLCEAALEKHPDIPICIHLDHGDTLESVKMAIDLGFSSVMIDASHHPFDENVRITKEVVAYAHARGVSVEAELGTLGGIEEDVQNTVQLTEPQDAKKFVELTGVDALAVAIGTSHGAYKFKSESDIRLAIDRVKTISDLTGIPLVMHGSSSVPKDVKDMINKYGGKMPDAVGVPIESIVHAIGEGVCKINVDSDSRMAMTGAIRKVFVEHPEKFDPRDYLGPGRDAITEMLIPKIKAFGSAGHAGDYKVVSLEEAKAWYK
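40 nM FBPA preincubated 10 min at RT with compound (up to 57.5 uM final), then substrate plus GAPDH/TPI/NAD/arsenate coupling and diaphorase/resazurin added. Fluorescence read after 20 min at RT, 525/598 nm.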
* marks the source's active call; other numbers are inactive results; ? = inconclusive; . = no result given; [ ] = dose if it differs, or a comment. Sampled rows, rich in hits. Any-hit rate of the full collection: about 7.7%. Unless noted, calls follow the shape of the dose curve; as a rule, active = well fitted curve in the direction sought with a large enough effect; inconclusive = small, poorly fitted or top-dose-only effect, or another doubt; inactive = no such curve, though single readings can be large; an effect the other way counts as inactive or inconclusive. % is scaled to controls: 0 for no effect and ±100 for the full control effect.

SMILES	HCMV antiviral	Sm TGR block	TbPYK inhibitor	RE007 growth inh	FMDV inh	Giardia FBPA inh
CCOc1cc2c(cc1/C=C/c1noc(C)c1[N+](=O)[O-])OC(C)C2 (centres undefined)	-60.8*	-0.7%	0.8%	-1.7%	-10.0%	-4.7%
Clc1ccc(C(c2ccc(Cl)cc2)n2cc[n+](CC(OCc3ccc(Cl)cc3Cl)c3ccc(Cl)cc3Cl)c2)cc1 (centres undefined)	-99.0*	-34.5%	5.6%	17.7%	?	-3.5%
Cc1ccc2nc(Cl)c(C3CC(c4ccco4)=NN3C(=O)CCCC(=O)O)cc2c1 (centres undefined)	?	35.5µM*	-23.4%	0.5%	-22.7%	15.9%
Cc1cc2cc(C)c3nnc(SCC(=O)N4CCN(C(=O)c5ccco5)CC4)n3c2cc1C	-73.2*	.	-3.3%	3.9%	.	.
Cc1noc(/C=C/c2ccco2)c1S(=O)(=O)N1CCC(C(=O)NCc2ccco2)CC1	-73.1*	?	-5.2%	8.9%	-0.5%	0.5%
COc1ccc(-c2nc(CS(=O)CC(=O)NCc3ccc(F)cc3)c(C)o2)cc1OC (centres undefined)	2.4	?	-1.1%	.	11.1%	.
Cc1csc(=O)n1CCC(=O)OCC(=O)c1c(N)n(CC(C)C)c(=O)n(C)c1=O	?	-6.8%	2.0%	-16.7%	?	.
Cc1ccc(NC(=O)NNC(=O)CSC2CCc3ccccc32)c(C)c1 (centres undefined)	-13.6	.	.	.	.	.
CN1CCN(c2ccc(-c3cc(NC=O)c4ncc(-c5ccc(F)c(Cl)c5)n4c3)cc2)CC1	-92.1*	.	-2.6%	-20.3%[18.4 µM]	14.1%	.
Cc1cc(/C=C2\SC(=O)N(CC(=O)Nc3ccccc3F)C2=O)c(C)n1C	-27.7	25.1µM*	-4.0%	10.1%	18.1%	-3.9%
CCN1CCOC(=O)C1CC(=O)Nc1ccc(C(C)=O)cc1 (centres undefined)	9.7	22.4µM*	-1.5%	.	-19.0%	.
CC1=C(C(=O)Nc2cccc(C(=O)NC(C)C)c2)SCCO1	-25.4	-7.7%	0.2%	-14.1%	-7.8%	6.1%
Cn1ncc2c(O/N=C(\N)c3ccc(C(C)(C)C)cc3)ncnc21	.	1.5%	-1.1%	?	14.1µM*	-8.5%
COCCNC(=O)C(C)(C)n1cc(NC(=O)COCc2ccccc2)cn1	0.8	.	.	.	.	.
CCOC(=O)/C=C/C(=O)OCC(=O)Nc1c(Cl)cccc1Cl	-26.8	20µM*	7.3%	-11.8%	-17.0%	4.3%
CC1CCCCN1c1cc2c(cc1F)c(=O)c(S(=O)(=O)c1ccccc1)cn2Cc1ccccc1 (centres undefined)	-12.2	-0.7%	1.9%	.	0.0%	.
COc1ccc(NC(=O)C2=CC(c3ccc(C)cc3)=NS(=O)(=O)N2C)cc1OC	-62.1*	0.1%	-2.1%	-0.4%	?	-10.8%
COc1cc(C(=O)Nc2c(C(=O)Nc3ccccc3F)oc3ccccc23)cc(OC)c1OC	0.4	-16.3%	-2.3%	.	3.3%	.
Cc1c(/C=C(\C#N)C(=O)Nc2cccc(Cl)c2)c2ccccc2n1Cc1ccccc1Cl	18.3	-21.9%	2.7%	.	-7.5%	.
O=C(/C=C/c1ccco1)Nc1cccnc1	6.7	.	-12.0%	4.6%	39.0%	-17.5%
COc1ccc(N2C(=O)CC(N3CCN(Cc4ccc5c(c4)OCO5)CC3)C2=O)cc1 (centres undefined)	?	17.8µM*	4.1%	-15.3%	0.5%	6.4%
CCC(=O)N[C@@H]1c2ccccc2C2(CCN(Cc3cnc(N(C)C)s3)CC2)[C@H]1OC	.	.	.	.	8.1%	.
COc1ccc2[nH]c3c(c2c1)[C@@H]1CCN2C(=O)CCC[C@H](C3)[C@H]12	-61.3*	-4.8%	-9.8%	-15.8%	0.6%	-17.6%
Oc1ccc(N=Cc2ccc(-c3cccs3)s2)cc1	-21.2	22.4µM*	-22.0%	-7.9%	2.7%	3.54µM*
COc1ccc(C2=CC(c3ccc(F)cc3)n3nnnc3N2)cc1 (centres undefined)	1.6	6.8%[11.4 µM]	-1.4%	-6.5%	.	-9.1%
SMILES	HCMV antiviral	Sm TGR block	TbPYK inhibitor	RE007 growth inh	FMDV inh	Giardia FBPA inh
COc1cccc(CN2CCc3nc(Nc4ccc5c(c4)OCCO5)ncc3C2)c1OC	-16.9	3.3%	3.5%	.	-21.1%	.
COCCCNc1ncnc2c1sc1nc(-c3ccco3)c3c(c12)CC(C)(C)OC3	56.8	15.8µM*	-7.4%	-4.7%	-29.7%	-1.5%
COc1ccc(Cl)cc1Nc1cc(C)nc2nc(-c3ccccc3C)nn12	9.0	-1.8%	-0.7%	.	-17.1%	.
COc1ccccc1N(C)S(=O)(=O)c1ccc(C(=O)OCC(=O)Nc2cc(C)on2)cc1	?	1.0%	-0.6%	2.1%	11.9%	3.1%
CCc1nnc(SCC(=O)Nc2ccc(Cl)cc2F)c2cc3occc3n12	?	7.5%	-5.1%	.	?	.
COc1ccc(OC)c(-n2c(-c3ccc(C)cc3)n[nH]c2=S)c1	59.7	-4.3%	?	-1.0%	-15.7%	2.3%
COCCn1cnc2c(c1=O)c1nc3ccccc3nc1n2/N=C/c1ccco1	-24.5	44.7µM*	-2.6%	-16.1%	?	0.3%
Cc1ccc2c(c1)N(C(=O)Nc1cccc3c1CCCC3)CC(C)O2 (centres undefined)	-22.3	9.2%	0.6%	.	-20.7%	.
Cc1ccc(-c2nc(CS(=O)(=O)CC(=O)N3CCc4ccccc4C3)c(C)o2)cc1	-9.9	25.1µM*	-5.3%	8.8%	?	-11.2%
FC(F)(F)c1cccc(Nc2c3c(nc4ccc(Cl)cc24)CCC3)c1	-76.2*	26.0%	0.7%	.	-8.2%	.
O=C(c1ccc(Cl)c(S(=O)(=O)N2CCCCC2)c1)N1CCCCC1	12.3	-5.9%	3.1%	-16.5%	32.2%	11.9%
O=C(CC1(O)C(=O)N(CCc2ccccc2)c2ccc(Br)cc21)c1ccccc1O (centres undefined)	-76.6*	-1.9%	-4.3%	.	6.3%	.
COC(=O)Cn1c(-c2ccc(OC)cc2)c(-c2ccc(OC)cc2)nnc1=O	16.0	79.4µM*	1.7%	-0.1%	-19.9%	-4.8%
COc1cccc(NC(=O)Nc2ccc3nc(N4CCN(C)CC4)cc(C)c3c2)c1	-101.4*	-1.1%	-9.5%	.	7.0%	.
COc1ccc(S(=O)(=O)N2CCC(O)(c3ccc(Cl)cc3)CC2)cc1OC	-72.8*	8.4%	-2.5%	1.6%	?	-0.5%
COc1ccc([C@]23Cc4ccccc4C(O2)c2c(cc(-c4ccccc4)oc2=O)O3)cc1	.	?	.	.	.	-29.5%[12.9 µM]
CCC1CCCCN1C(=O)CSc1nc2c([nH]c3ccccc32)c(=O)n1-c1cccc(OC)c1 (centres undefined)	-90.9*	-0.6%	0.1%	.	-12.0%	.
Cc1ccc(Cl)cc1N1CCN(Cc2nc3c(c(=O)[nH]c(=O)n3C)n2Cc2ccccc2F)CC1	-77.1*	2.0%	-6.1%	2.7%	?	0.3%
